Structures are written as SMILES. The campaign covered roughly 320,000 compounds. About 2,100 (0.66%) were called active. About 53% were inconclusive and are not listed. The call rests on the fitted dose curve; in most records, active means well fitted inhibition curve with a large enough effect in the signal ratio, with a control signal flat (not every such curve was filed as active); inconclusive means small, poorly fitted or top-dose-only effect, or effect the other way, or a change in a side signal; inactive means flat fitted curve, though single readings scatter; the % refers to the signal ratio. The list comes from a sample in which actives are over-represented; it also holds similar structures and randomly drawn compounds.
Potency means the concentration at half of the fitted maximal effect.

The assay is described as follows: qHTS Assay for Lipid Storage Modulators in Drosophila S3 Cells.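 On cell number change: cells counted by Cell Tracker Red CMTPX staining in the red channel.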 On lipid storage change, negative = inhibition: on the % scale 0 is the no-effect control and ±100 the full control effect. The following applies: BODIPY lipid droplet fluorescence, 18-24 h, cells fed with added oleic acid; cell number change: measured here: cell count max response; series mostly up to 46.1 µM; lipid storage change, negative = inhibition: at the top concentration. The essentials: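 Drosophila S3 cells loaded with oleic acid (400 uM, as added) and compounds at several concentrations; lipid droplets imaged by 488-nm laser-scanning cytometry, 500–530 nm intensity and object ratio to cell channel. Percent activity normalized to 20 uM Triacsin C.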
`CCOc1ccc(CCNC(=O)Cn2cccc2C(=O)c2ccccc2)cc1OCC`: the Potency was 16.4 µM (active) and the cell number change was -22.9%. As to `CCNC(=O)CC1SC(=Nc2ccccc2C)N(C)C1=O` (stereo unspecified), the “lipid storage change, negative = inhibition” value is 1.25% (inactive) and the cell number change was found to be 12.4%.

`CC(=O)Nc1ccc(C(=O)OCC(=O)N2CCC(Cc3ccccc3)CC2)cc1`: the Potency is 2.91 µM (active) and the cell number change is -6.23%.

Regarding `O=C(CN1C(=O)/C(=C/c2ccco2)SC1=S)Nc1ccc(C(=O)O)c(O)c1`, the Potency was 20.6 µM (active) and the cell number change was 25.4%. As to `Cc1cccc(N2CCN(C(=O)c3ccc(CNc4c(N5CCC(C)CC5)c(=O)c4=O)cc3)CC2)c1C`, the “lipid storage change, negative = inhibition” value was -0.571% (inactive) and the cell number change was 1.91%. Turning to `COc1ccc2[nH]c(C(=O)O)c(CCN3C(=O)c4ccc(C(=O)O)cc4C3=O)c2c1`, the result was inactive. For the compound `Cc1ccc(S(=O)(=O)N(C)c2ccc(C(=O)N3CCC(C(N)=O)CC3)cc2)cc1`, the Potency is 23.1 µM (active) and the cell number change was -5.24%. Regarding `O=C(NNc1c2ccccc2nc2ccccc12)c1ccc(O)cc1`, the Potency is 16.4 µM (active) and the cell number change is -16.9%.

Regarding `CCN1CCN(c2ccc(S(=O)(=O)N3CCCCC3)cc2NC(=O)c2ccc(F)cc2)CC1`, the “lipid storage change, negative = inhibition” value was 16% (inactive). As to `Cc1cc(C)nc(Sc2ccc([N+](=O)[O-])cc2[N+](=O)[O-])n1`, the Potency was 16.4 µM (active) and the cell number change is -6.83%. As to `CC(C)c1ccc(NC(=O)N2CCOCC2)cc1`, the call was inactive and the cell number change worked out at -1.06%. As to `Cc1ccnc(NC(=O)c2ccc([N+](=O)[O-])s2)c1`, the Potency was 11.2 µM (active) and the cell number change is -22%. In the case of `CC(C)(C)CC(=O)Nc1nnc(C(F)(F)F)s1`, the “lipid storage change, negative = inhibition” value is 0.0305% (inactive) and the cell number change came out at 0.161%. For `COC(CNC(=O)c1ccc2nc(-c3ccccc3)c(-c3ccccc3)nc2c1)OC`, in that order: 0.217% (inactive) and -6.61%. In the case of `CCCC(=O)OCC(=O)c1[nH]c(C)c(C(C)=O)c1C`, the “lipid storage change, negative = inhibition” value was 4.32% (inactive) and the cell number change was 5.74%. For `N/C(=N\OC(=O)c1cccnc1)c1ccccc1Cl`, the result was inactive and the cell number change is -1.5%. For `Cn1c2ccccc2c(=O)c2ccc(-c3ccc4c(c3)OCO4)cc21`, the call was inactive and the cell number change turned out to be -21%. In the case of `NC(=O)c1nsc(C(=O)N(CC(=O)NC2CCCC2)c2cnc3ccccc3c2)c1N`, the “lipid storage change, negative = inhibition” value is -11% (inactive) and the cell number change is -18%. In the case of `CC(C)OCCCNC(=O)C(NC(=O)c1ccc(Cl)cc1)C(C)C` (stereo unspecified), the compound was classed as inactive and the cell number change worked out at 4.94%. For `COC(=O)CC1NCCNC1=O` (stereo unspecified), the Potency is 0.0326 µM (active) and the cell number change was -8.44%.

Regarding `CCC(c1nnnn1Cc1ccco1)N1CCC(C(N)=O)CC1` (stereo unspecified), the Potency was 5.8 µM (active) and the cell number change was -7.68%. As to `CCOC(=O)CN(C(=O)COc1nc(C)cc(C)c1C#N)c1cccc(Cl)c1`, the “lipid storage change, negative = inhibition” value is 3.11% (inactive) and the cell number change is 6.09%.

Turning to `COC(=O)c1cc(C(=O)OCC(=O)NCc2cccs2)cc([N+](=O)[O-])c1`, the “lipid storage change, negative = inhibition” value is -3.38% (inactive) and the cell number change came out at -8.04%. `Cn1cnnc1SCC(=O)N1c2ccccc2-c2c(ssc2=S)C1(C)C`: the compound was classed as inactive and the cell number change came to 1.3%. For `O=C(COc1ccccc1)NNC(=S)NC(=O)c1ccc(Cl)cc1Cl`, the “lipid storage change, negative = inhibition” value is 3.86% (inactive) and the cell number change was -11.7%. For `CCNc1nc(NCC)n2c(SCC(=O)Nc3ccccc3)nnc2n1`, in that order: -3.31% (inactive) and 9.23%. On to `COc1ccc(N2C(=O)[C@@H]3Cc4ccccc4CN3C2=O)cc1`, for which the “lipid storage change, negative = inhibition” value was 13.6% (inactive) and the cell number change worked out at -10.6%. In the case of `CN(NS(=O)(=O)c1ccc(F)cc1)c1ncc(C(F)(F)F)cc1Cl`, the “lipid storage change, negative = inhibition” value is 7.85% (inactive) and the cell number change is -16.4%. Turning to `Cc1ccccc1NC(=O)CCC(=O)OCCCC(F)(F)C(F)(F)F`, the “lipid storage change, negative = inhibition” value is 20.7% (inactive) and the cell number change was 12.7%. With `CCOC(=O)c1c(NC(=O)CN2C(=O)NC3(CCCCC3C)C2=O)sc(C)c1C` (stereo unspecified), the “lipid storage change, negative = inhibition” value was 1.6% (inactive) and the cell number change is -4.46%. For the compound `CC(=O)c1cc(-c2ccccc2)n(CC(=O)NC2CCCC2)c1C`, the outcome was inactive and the cell number change came out at -1.74%. Consider `CSC(=NC1CCCCC1)NS(=O)(=O)c1ccccc1`, for which the “lipid storage change, negative = inhibition” value was -23.2% (inactive).

For `Cc1cc(-n2c(C)cc(C(=O)COc3ccc4ccc(=O)oc4c3)c2C)no1`, the “lipid storage change, negative = inhibition” value was -4.04% (inactive) and the cell number change was -3.86%. For `Cc1ccc(C(=O)N[C@H](C(=O)OCc2nnc(-c3ccccc3)o2)C(C)C)cc1`, in that order: -7.03% (inactive) and -21.1%. `O=C(CNC(=O)COc1ccccc1)NCc1ccccc1F`: the “lipid storage change, negative = inhibition” value is -0.841% (inactive) and the cell number change is 0.16%. For `O=C1c2ccccc2C(=O)N1Cc1ccccn1`, in that order: -22.3% (inactive) and -28%. In the case of `N#CC1(NC(=O)COc2ccc(S(=O)(=O)N3CCCC3)cc2[N+](=O)[O-])CCCCC1`, the outcome was inactive and the cell number change is -3.48%.

Regarding `CCc1ccc2[nH]c3nc(SCC(=O)NCC4CCCO4)nnc3c2c1` (stereo unspecified), the “lipid storage change, negative = inhibition” value is -11.3% (inactive) and the cell number change was 8.06%. Consider `Cn1c(Sc2ccc(C(=O)O)cc2[N+](=O)[O-])nnc1-c1ccccc1`, for which the “lipid storage change, negative = inhibition” value was 4.13% (inactive) and the cell number change amounted to 9.56%. For `Cc1c(N)cccc1-c1nc2ccccc2[nH]1` the same measures were -2.3% (inactive) and -2.56%. Consider `C=CCC(NCc1ccco1)c1ccc(OC)c(OC)c1` (stereo unspecified), for which the Potency was 23.1 µM (active).

`CC(C(=O)N1CCCC1)N(c1ccccc1)S(C)(=O)=O` (stereo unspecified): the “lipid storage change, negative = inhibition” value was 18.2% (inactive) and the cell number change was found to be -11.5%. For `CCc1cc(=O)oc2c(C)c(OCC(=O)N3CC[C@@]4(O)CCCC[C@H]4C3)ccc12`, in that order: -24.5% (inactive) and 2.62%. For `CC(C)c1nc(SCC(=O)N2CCOCC2)c2c(=O)n(C)c(=O)n(C)c2n1` the same measures were 8.15% [at 9.22 µM] (inactive) and 5.66%.

As for `COc1ccc(NC(=O)C(=O)Nc2cccc3cccnc23)cc1OC`, the call was inactive and the cell number change was 32.1%.

The record behind these values is PubChem BioAssay AID2685 (National Center for Advancing Translational Sciences (NCATS), 2010).
